aSyn UTR act – Activators via SNCA 5'UTR binding, MLPCN; alpha-synuclein 5'UTR reporter, activators screen; activity score, % (tested at 7.5 µM), hits read low; hit rate 7.1% among 300,000; in the data active means activity score below about -60%
Each line names hits and unclear results; the compound was inactive in the other large screens. These entries were drawn from the full list.

CC(=O)N1N=C(c2ccc(C)cc2)OC1c1ccc(C(C)C)cc1 (centres undefined)	aSyn UTR act -182
CC(C)c1cc2cc3ccc(=O)oc3cc2o1	aSyn UTR act -96
COc1ccc(Cl)cc1NC(=O)C1COc2ccccc2O1 (centres undefined)	aSyn UTR act -65
CCCOc1cccc(C(=O)NC(=S)Nc2ccccc2)c1	aSyn UTR act -102
Cc1sc(=NC(=O)c2ccco2)n(C)c1-c1ccc(Cl)cc1	aSyn UTR act -101
O=C(N/N=C/c1ccc(Br)s1)c1c[nH]c2ccccc12	aSyn UTR act -152
Cc1cc(C)n(-c2ccc(C(=O)Nc3nc4ccccc4s3)cc2)n1	aSyn UTR act -97
CCc1c(C(=O)Nc2ccccc2C(N)=O)csc1C	aSyn UTR act -62.3
Cc1c(C(=O)Nc2ccc(Cl)cn2)oc2ccccc12	aSyn UTR act -91
O=C(Nc1ccccn1)c1ccc(S(=O)(=O)N2CCCCCC2)cc1	aSyn UTR act -87
COc1ccccc1OCCn1nnc2ccccc21	aSyn UTR act -101
COc1ccc(NC(=O)Nc2nnc(-c3ccncc3)s2)cc1	aSyn UTR act -100
Oc1oc(-c2ccc(Br)cc2)nc1/C=N/c1ccccn1	aSyn UTR act -81.4
CCCCCOc1ccc(NC(=O)C(=O)NCCCn2ccnc2)cc1	none
CCS(=O)(=O)n1nc(-c2ccc(Cl)cc2)nc1SCc1ccccc1	aSyn UTR act -110
c1ccc(CCNc2ncnc3c2cnn3-c2ccccc2)cc1	aSyn UTR act -149
CCCCCCn1c2c(c(=N)c3c1CCC3)CCC2	none
COc1ccc(-c2cc(C(=O)Nc3cccnc3)no2)cc1OC	aSyn UTR act -187.2
C=CCn1c(=S)[nH]c2nc3c(cc2c1=O)CCCC3	aSyn UTR act -92.3
COc1ccc(N(C)C(=O)c2ccc3c(Cl)c4c(nc3c2)CCCC4)c(OC)c1	aSyn UTR act -88.5
CCc1cccc2c(C(=O)COC(=O)c3ccccc3)c[nH]c12	aSyn UTR act -186
O=C(NC1CCCCCCC1)c1ccc(Br)cc1	aSyn UTR act -92
O=C1NC(=Nc2ccc3ccccc3c2)S/C1=C/c1ccco1	aSyn UTR act -90.6
CC(=O)Nc1ccc(-c2csc(NC(=O)C3=COCCO3)n2)cc1	aSyn UTR act -115
Nc1ccc2oc3ccc(N)cc3c(=O)c2c1	aSyn UTR act -103
S=C(NCCc1ccccc1)NCc1cccs1	aSyn UTR act -74
O=C(N/N=C/c1c[nH]c2ccccc12)c1cccs1	aSyn UTR act -127.2
CCCc1cc2c(=O)c(-c3ccccn3)coc2cc1OC	aSyn UTR act -157.6
COC(=O)c1ccc(NC(=O)c2nc(S(=O)(=O)Cc3cccc(C)c3)ncc2Cl)cc1	none
CCOC(=O)/C=C(/C)N1N=C(c2ccc(OC)cc2)CC1c1cccc([N+](=O)[O-])c1 (centres undefined)	aSyn UTR act -166
COc1ccc2c(c1)sc(N)[n+]2Cc1cc(C)cc2cccnc12	none
COc1cccc(C(=O)NC(=O)Nc2cc(C)[nH]n2)c1	aSyn UTR act -139.9
CC(/C=N\NC(=O)c1cc(C)oc1C)=C\c1ccccc1	aSyn UTR act -119
Cc1cc([N+](=O)[O-])ccc1NC(=O)c1cc2ccccc2o1	aSyn UTR act -115
O=[N+]([O-])c1ccccc1/C=C/C=N/N1CCCCC1	aSyn UTR act -204.6
Cn1nccc1C(=O)NC(=S)Nc1sc2c(c1C#N)CCCCC2	aSyn UTR act -148.3
COc1ccccc1C(=O)Nc1nc2ccccc2s1	none
COc1ccc(Nc2nc3ccccc3n2C)cc1	aSyn UTR act -101.4
Cc1[nH]c2ccccc2c(=O)c1CN(C)Cc1ccccc1	aSyn UTR act -89.1
COC(=O)C(Cc1ccc(OC(=O)c2ccc(Cl)cc2)cc1)N1Cc2ccccc2C1=O (centres undefined)	aSyn UTR act -124
Cc1ccc(NC(=O)c2nc3nccc(C)n3n2)c(C)c1	aSyn UTR act -63.7
COc1ccc(N2CCc3c(C)nc4c(OC)cccc4c32)cc1	none
CCC(=O)Nc1ccc(NC(=O)C23CC4CC(CC(C4)C2)C3)cn1	aSyn UTR act -94
CS(=O)(=O)c1ccc2nc(NC(=O)c3cccc(Cl)c3)sc2c1	aSyn UTR act -71.9
O=C(NCCc1c[nH]c2ccccc12)c1ccc(F)cc1F	aSyn UTR act -145
CCCCCCCCCCOC(=O)Cn1c(COc2ccccc2OC)[n+](C)c2ccccc21	none
CCCOc1ccc(NC(=O)c2cc3cc(C)ccc3[nH]2)cc1	aSyn UTR act -71.0
CCC1=C/C(=C/N(C)c2ccccc2)C(=O)S1	aSyn UTR act -62
N#C/C(=C\c1ccc(O)cc1)c1nc2ccccc2o1	aSyn UTR act -119.6
O=C(NC(=S)NNC(=O)[C@H]1C[C@@H]1c1ccccc1)c1cccc(F)c1	none
c1ccc(-c2csc(-n3cccn3)n2)cc1	aSyn UTR act -130
COc1ccc(-n2c(-c3ccc(Br)cc3)c[n+]3c2CCc2ccccc2-3)cc1	aSyn UTR act -91.0
CC(C)(C)c1ccc(NC(=O)CC2(C(F)(F)F)OCCO2)cc1	aSyn UTR act -112
COc1ccc(/C=N/NC(=O)Cc2cccs2)cc1	aSyn UTR act -70
COCCCNC(=S)Nc1ccc2c(c1)OCCO2	aSyn UTR act -116
COc1ccc(N(CC(=O)Nc2cc(Cl)ccc2OC)S(=O)(=O)c2c(C)noc2C)cc1	none
Cc1cc(NC(=O)c2ccc3c(c2)OCCO3)ccc1NC(=O)c1ccco1	aSyn UTR act -66
CC(=O)c1cc(NC(=O)c2ccc(C)cc2)c(=O)oc1C	aSyn UTR act -117
N#Cc1ccccc1N/C=C/C(=O)c1ccc(Cl)cc1	aSyn UTR act -169
Clc1ccccc1-c1nnc(-c2ccc3c(c2)OCO3)o1	aSyn UTR act -82
O=C1CCC(=O)N1c1ccc(-c2nc3ccccc3s2)cc1	aSyn UTR act -120
O=C(NC1CCOC1)c1cc(COc2cccc(C(F)(F)F)c2)on1 (centres undefined)	aSyn UTR act -67
Clc1ccc(N=NN2CCOCC2)cc1	aSyn UTR act -70
CC1CCCN(C(=O)c2ccc(-c3ccccc3Cl)o2)C1 (centres undefined)	aSyn UTR act -136
COc1ccc(/C=C/C(=O)NC(=S)N2CCSCC2)cc1	aSyn UTR act -65
O=C(Nc1ccccc1)Nc1c(F)cccc1F	aSyn UTR act -66
Cc1cc(C)c2cc(C(=O)Nc3ccccc3)[nH]c2c1	aSyn UTR act -81.2
CC(=O)c1cccc(NC(=O)CN2C=NS(=O)(=O)c3ccc(C)cc32)c1	aSyn UTR act -124.1
CCOC(=O)c1c(C)oc2c1c(C(c1cccnc1)N1CCCCC1)c(O)c1ccccc12 (centres undefined)	aSyn UTR act -146
CCC(C)(C)c1ccc(Oc2cccc(C(=O)O)c2)cc1	aSyn UTR act -95
Cc1cc(NC(=O)c2cccc(Br)c2)n[nH]1	aSyn UTR act -141.4
Cn1cccc1C(=O)OCc1cc(Cl)cc2c1OCOC2	aSyn UTR act -80.4
Cc1ccc(CNc2ccc3c(c2)nc(C)n3C)cc1	aSyn UTR act -64
CCCCC(=O)Nc1ccc2c(c1)oc1ccccc12	aSyn UTR act -251
COc1ccc(NC(=O)Nc2ccccc2F)cc1Cl	aSyn UTR act -184
CN(C)S(=O)(=O)c1ccc(C(=O)Nc2nc3ccccc3[nH]2)cc1	aSyn UTR act -108.6
CC(C)c1ccc(-c2cc(C(=O)N3N=C(C(F)F)CC3(O)C(F)F)c3ccccc3n2)cc1 (centres undefined)	aSyn UTR act -166
O=[N+]([O-])c1cc(Cl)ccc1-c1nc(-c2ccncc2)no1	aSyn UTR act -142.9

Screens: PubChem BioAssay, Broad Institute
